Reference: PubChem BioAssay (NCI)
The panel holds about 83,000 compounds, 20% with a hit somewhere; the sample as a whole holds those more often.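 Treatment: one concentration, 48 hours, 96-well format. Scoring: percent growth, with anything below 10 considered active.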 Activity calls are given as the source filed them.

Tested on: A498 renal
Assay: NCI-60 one-dose screen, 48 h (100 = growth as untreated, 0 = no growth, -100 = all killed)
Conditions: 10 µM unless noted

Row | Structure (SMILES) | growth
1 | CC(=O)[C@@H]1CC[C@]2(C(N)=O)CC[C@]3(C)[C@H](CC[C@@H]4[C@@]5(C)CCCNC(C)(C)[C@@H]5CC[C@]43C)[C@@H]12 | 96.6% (inactive)
2 | Oc1c(Cl)cc(Cl)c(Cl)c1CNCCNCc1c(O)c(Cl)cc(Cl)c1Cl | 51.3% (inactive)
3 | O=C1Nc2cc(Cl)ccc2/C1=C\c1c(-c2ccc(F)cc2)nc2ccccn12 | -17% (active)
4 | O=C(NO)c1ccc(-n2nc(-c3ccccc3)c3ccccc32)cc1 | 58.8% (inactive)
5 | O=C(CNCCN1CCOCC1)N1c2cccc3cccc(c23)N(C(=O)CNCCN2CCOCC2)C1c1cn(-c2ccccc2)nc1-c1cccc([N+](=O)[O-])c1 | 84.5% (inactive)
6 | O=C1c2cccc3c(-c4ccc5c(c4)ncn5C4CCCCC4)ccc(c23)C(=O)N1CCO | 103% (inactive)
7 | CC(=O)Oc1ccc(/C=N/NC(N)=S)nc1 | 88.6% (inactive)
8 | NC(=S)N1N=C(c2ccccc2)CC1c1cn(-c2ccccc2)nc1-c1ccc(OCc2ccccc2)cc1 (configuration not stated) | 94.5% (inactive)
9 | Cc1ccc(-c2nc3ccccn3c2/C=C2/C(=O)Nc3cc(Cl)ccc32)cc1 | 98.2% (inactive)
10 | Clc1ccc(-c2ccc(CNCC3CCNCC3)o2)c(-c2ccccc2)c1 | 6.29% (active)
11 | CC(=O)[C@H]1CCC/C=C/[C@@H]2C[C@H](O)C[C@H]2[C@H](O)/C=C/C(=O)O1 | -42.8% (active)
12 | CCOC(=O)c1cc(C(=O)c2ccc(Br)cc2)n2ccc(/C=C/c3cc[n+](CC(=O)c4ccc(OC)cc4)cc3)cc12 | 92% (inactive)
